# Laboratory results published in PubChem BioAssay AID504834 (National Center for Advancing Translational Sciences (NCATS), 2011).
# Screen size: about 320,000 compounds; about 22,000 (6.9%) were called active. A call without a number means that no potency is given here. Inconclusive results (about 27%) are left out. Only a selection was taken, and actives are over-represented in it overall. Values without a mark were called inactive. The call rests on the fitted dose curve; in most records, active means well fitted inhibition curve with a large enough effect; inconclusive means small, poorly fitted or top-dose-only effect, or another doubt; inactive means no such curve, though single readings can be large or run the other way.
# Assay: Primary qHTS for delayed death inhibitors of the malarial parasite plastid, 96 hour incubation
# Details: P. falciparum luciferase reporter growth; series mostly up to 28.7 µM
# Text: The goal of this screen is to discover new antimalarial compounds that act by inhibiting the development of the apicoplast in the malarial parasite Plasmodium falciparum. The biochemical processes that make this organelle essential for erythrocytic stage parasites are not well understood. However, antibiotics such as azithromycin and tetracycline, which target the apicoplast translational machinery, have a potent antimalarial effect.
# We have developed a cell-based assay that measures parasite growth based on the expression of an integrated copy of a firefly luciferase reporter. To detect small molecules that cause this "delayed death" phenotype, erythrocytes infected with the luciferase-expressing parasites were incubated with compounds for either one or two generations, corresponding to 48 and 96 hours, respectively. Compounds that inhibit parasite growth in the second generation, but not the first, should be enriched in antimalarials that target the apicoplast. Growth inhibition is detected by a decrease in luciferase activity.
# Assay Provider: David Fidock and Eric Ekland, Columbia University
# Keywords: NIH Roadmap, MLPCN, MLI, MLSMR, qHTS, NCGC, qHTS, malaria, luciferase, viability
# Four microliters of infected erythrocytes (2% hematocrit, 0.05% parasitemia final concentration) in culture medium were dispensed and the plates incubated for 96 hours at 37 C in 5% CO2. Two microliters of luciferase detection reagent was added and luminescence was detected by a ViewLux (PerkinElmer) reader.
# Potency means the concentration at half of the fitted maximal effect.
Structure (SMILES),Potency,"activity change, negative = inhibition"
Cc1cc(-n2nc(C)cc2C)n2ncc(-c3ccccc3)c2n1,inactive,
CCOc1ncccc1C(=O)Nc1ccc(S(=O)(=O)Nc2nc(C)cc(C)n2)cc1,inactive,
Cc1cc(C)c2c(-n3cccc3)c(C(=O)NNS(=O)(=O)c3ccc(F)cc3)sc2n1,inactive,
O=C(CCCCO)c1ccc(O)c(Cl)c1,inactive,
CCOC(=O)c1cc(=O)c2ccc(OCc3ccccc3)cc2o1,inactive,
COc1ccc(/C=C2\SC(=S)N(CCC(=O)Nc3cccc(C(=O)O)c3)C2=O)cc1OC,inactive,
CC(C)(c1ccccc1)c1ccc(OCCN2CCCC2)cc1,inactive,
CCC(C(=O)OC)n1cnc2c(oc3ccccc32)c1=O (configuration not stated),inactive,
O=C(Nc1sc2c(c1C(=O)O)CCC2)c1ccccc1F,inactive,
COc1ccc(OCc2cc(C(=O)N3CCCC3)no2)c2ccccc12,inactive,
O=C(Nc1cccn(Cc2ccccc2Cl)c1=O)NC1CCCCC1,inactive,
COc1ccccc1C(=O)NC(CCSC)C(=O)N1CCN(C/C=C/c2ccccc2)CC1 (configuration not stated),11.7 µM (active),
COc1c(O)cc2oc(-c3ccc(O)c(O)c3)cc(=O)c2c1O,inactive,
CNCC(O)c1ccc(O)c(O)c1 (configuration not stated),inactive,
CCOC(=O)C1=C(c2ccccc2)NC(=O)NC1c1cc(OC)c(OC)cc1OC (configuration not stated),inactive,
COC(=O)CNC(=O)c1ccccc1F,inactive,
CCOc1ccc(C(=O)Nc2ccc(S(=O)(=O)Nc3cc(C)on3)cc2)cc1,2.94 µM (active),
Cc1ccc(NC(=O)C2CC(c3ccc(F)cc3)=NO2)cc1 (configuration not stated),4.15 µM (active),
Cc1ccc(OCCNC(=O)CN2C(=O)NC3(CCCC3)C2=O)cc1,inactive,
CC(C[N+](C)(C)C)OC(N)=O (configuration not stated),9.53 µM (active),
CCOC(=O)NN1C(=O)c2ccccc2NC1c1cccc(O)c1 (configuration not stated),inactive,
Cc1oc(-c2ccccc2Cl)[n+]([O-])c1C,inactive,

Structure (SMILES),Potency,"activity change, negative = inhibition"
CCC(C)C(=O)Nc1ccccc1N1CCN(c2ccc(F)cc2)CC1 (configuration not stated),inactive,
COc1ccccc1CNC(=O)C1CCN(S(=O)(=O)c2ccc3c(c2)CC(C)N3C(=O)C2CC2)CC1 (configuration not stated),inactive,
CC1C(=O)N(Cc2ccccc2)c2ccccc2N1C(=O)c1ccccc1 (configuration not stated),inactive,
Nc1ncc(CN2CCCC(C(=O)Nc3ccc(-c4ccco4)cc3)C2)cn1 (configuration not stated),inactive,
Clc1nc(NC2CCCC2)nc(N2CCOCC2)n1,11.7 µM (active),
COc1ccccc1N1CCN(Cc2cc(OC)c3c(c2)OCO3)CC1,inactive,
O=C(Nc1ccncc1)c1ccc(Cl)c([N+](=O)[O-])c1,inactive,
Cc1cc(=O)oc2c(C)c(OCC(=O)NCCc3ccc(S(N)(=O)=O)cc3)ccc12,inactive,
COc1cccc(CN2CCN(Cc3ccc4cccc(F)c4n3)CC2CCO)c1 (configuration not stated),inactive,
COc1ccc(Cl)cc1C(=O)NNC(=S)NC1CCCC1,inactive,
O=C(Nc1cccc(C(F)(F)F)c1)c1cc(Br)cc(Br)c1O,15.1 µM (active),
CC(C)CCN1CCC(C)(NC(=O)c2ccccc2)C1=O (configuration not stated),inactive,
CCc1ccnc(NC(=O)Nc2ccc(OCc3ccccc3)cc2)c1,inactive,
CCC(=C/c1sc2ccc3ccccc3c2[n+]1C)/C=C1\Sc2ccc3ccccc3c2N1C,9.28 µM (active),
O=C(COC(=O)c1ccc2ncsc2c1)Nc1ccc(Cl)cc1,inactive,
Oc1ccc(CN2CCN(c3ncccn3)CC2)cc1,inactive,
COc1ccccc1NS(=O)(=O)c1ccc(C(=O)N2CCN(c3ccccc3O)CC2)cc1,11.7 µM (active),
CN(c1ccccc1)S(=O)(=O)c1ccc(NC(=O)COc2ccccc2)cc1,inactive,
COc1ccc(/C=N/OCc2ccccc2C#N)c(OC)c1,inactive,
Cc1cc(C)c(C2C3=C(Nc4c2c(C)nn4-c2ccccn2)c2ccccc2C3=O)c(C)c1 (configuration not stated),6.57 µM (active),
O=C(O)Cc1csc(-c2cccc(Oc3ccccc3)c2)n1,inactive,
C#CCOCCOCCOCCNc1nc(N2CCN(C(=O)CCCCCCCCCCNC(=O)[C@H]([C@@H](C)CC)n3cc(CCCCN=C(N)N)nn3)CC2)nc(N2CCN(C(=O)CCCCCCCCCCNC(=O)[C@H](CO)n3cc(CCCSC)nn3)CC2)n1,0.37 µM (active),

Structure (SMILES),Potency,"activity change, negative = inhibition"
COc1cc(NC(=O)CSC(=S)N2CCCC2)c(OC)cc1Cl,inactive,
Nc1nc(SCC(=O)NCCN2CCOCC2)nc2sc3c(c12)CCC3,13.1 µM (active),
O=c1cc(CN2CCN(S(=O)(=O)/C=C/c3ccccc3)CC2)c2ccc(O)cc2o1,11.7 µM (active),
O=C(c1n[nH]c2c1CCC2)N1CCCC(Nc2cccc(F)c2)C1 (configuration not stated),inactive,
CCN(CC)CCCN=Cc1c(O)n(-c2ccc(C)cc2)c(=O)c2ccccc12,inactive,
Cc1ccc(OCC(=O)Nc2ccc(N3CCN(C(=O)c4ccco4)CC3)cc2)c(C)c1,inactive,
N#Cc1cccc(NC(=O)CCC2CCCC2)c1,inactive,
Cn1c(SCC(=O)Nc2ccc(N3CCOCC3)cc2)nnc1C(F)(F)F,inactive,
Cc1ccccc1Cn1c2ccccc2c2cnn(CC(=O)NCc3ccco3)c(=O)c21,inactive,
Cc1ccsc1/C=C1\SC(N2CCOCC2)=NC1=O,inactive,
O=C(CN1C(=O)c2cccnc2Oc2ccc(Cl)cc21)Nc1ccc(F)cc1,inactive,
O=C(Nc1cccc(C(F)(F)F)c1)c1cnccn1,inactive,
CCN(CC)CCCN=C(N)N,inactive,
COc1ccccc1OCc1ccc(C(=O)NC(C)c2ccccc2)o1 (configuration not stated),inactive,
CCCc1cc(=O)n2[nH]c(C)c(-c3ccc(Cl)cc3)c2n1,inactive,
O=C(Nc1ccccc1C(=O)O)c1ccc(N2C(=O)C3CC=CCC3C2=O)cc1 (configuration not stated),inactive,
CCc1c(C)sc(NC(=O)/C=C/c2ccc3c(c2)OCO3)c1C(=O)OC,inactive,
CSc1ccccc1NC(=O)c1cnc2sc(C)cn2c1=O,inactive,
CCOC(=O)C1CCN(S(=O)(=O)c2ccc3c(c2)N(C)C(=O)CC(=O)N3C)CC1,inactive,
COc1ccc(-c2c(C#Cc3ccccc3)c3ccccc3n2C)cc1,6.57 µM (active),
O=C(CSc1ccc(-c2ccccc2)nn1)NCC1CCCO1 (configuration not stated),inactive,
CC1CC(=O)Nc2ccccc2N1C(=O)COc1ccc2cc(Br)ccc2c1 (configuration not stated),inactive,

Structure (SMILES),Potency,"activity change, negative = inhibition"
COc1cccc(N2CC(NC(=O)c3ccc4ccccc4c3)CC2=O)c1 (configuration not stated),inactive,
Cc1ccc(C)c(NC(=O)COC(=O)Cn2c(C)csc2=O)c1,inactive,
CC(=O)Nc1cccc(C(=O)OCC(=O)NCc2cc(C)c(O)c(C)c2)c1,inactive,
CCCC(O)(c1ccc(OC)cc1)C(CN(C)C)c1ccccc1 (configuration not stated),14.7 µM (active),
C#CCOCCOCCOCCNc1nc(N2CCN(C(=O)CCCCCCCCCCNC(=O)Cn3cc(CCCCCN)nn3)CC2)nc(N2CCN(C(=O)CCCCCCCCCCNC(=O)[C@H](CO)n3cc(CCCSC)nn3)CC2)n1,1.47 µM (active),
COc1ccc2oc(C(=O)NCc3ccco3)c(C)c2c1,inactive,
O=S(=O)(c1cccc(Cn2nnc(-c3ccc(F)cc3)n2)c1)N1CCOCC1,inactive,
COc1ccc(OC)c(Nc2nc(-c3ccc(O)c(O)c3)cs2)c1,inactive,
O=C(Nc1ccccc1)Nc1ccc(C(F)(F)F)cn1,inactive,
CN(Cc1ccccc1)C(=O)C1CCCN(c2ncnc3c2nc2n3CCCCC2)C1 (configuration not stated),14.7 µM (active),
COc1ccc(C)cc1NC(=S)N1CCOCC1,10.4 µM (active),
COc1ccc2oc(=O)c(C(=O)N3CCCc4ccccc43)cc2c1,inactive,
Cc1cc(C)c(S(=O)(=O)N(C)CC(=O)NCC2CCCO2)c(C)c1 (configuration not stated),inactive,
COc1ccc2[nH]c3c(=O)n(Cc4ccco4)cnc3c2c1,,6.11% [at 5.75 µM]
COc1ccc(C(C(=O)NC(C)(C)C)N(C(=O)Cn2nnc3ccccc32)c2ccc(C(C)=O)cc2)cc1O (configuration not stated),inactive,
COc1ccc(OC)c(S(=O)(=O)N2CCCC(C(=O)NCCc3ccccc3)C2)c1 (configuration not stated),inactive,
O=C(NN1C(=O)C2CCCCC2C1=O)c1ccco1 (configuration not stated),inactive,
Cc1nn(-c2ccccc2)c(C)c1NC(=O)COC(=O)c1cc(Cl)ccc1O,inactive,
N#CCCN1CCN(S(=O)(=O)c2ccc(S(=O)(=O)N3CCCC3)cc2)CC1,inactive,
COc1ccc(NC(=O)CS(=O)(=O)c2ccccc2)cc1,inactive,
COC(=O)c1cnc(Nc2cc(C)ccc2OC)c2ccccc12,inactive,
O=C(COc1ccc(Cl)cc1Cl)N/N=C/c1ccccn1,inactive,

Structure (SMILES),Potency,"activity change, negative = inhibition"
COc1cc(S(=O)(=O)N2CCN=C2c2ccccc2)ccc1Cl,inactive,
CC1CC(C)CN(C(=O)C2CC(=O)N(c3ccc(F)cc3)C2)C1 (configuration not stated),inactive,
Cc1cc(NC(=O)CSc2nnnn2-c2ccc(F)cc2)no1,inactive,
COc1ccc(OC)c(CN2CCN(C(=O)CNC(=O)c3cc(C)cc(C)c3)CC2)c1,inactive,
Cc1ccc(C)c(SCc2nc3sc(C(=O)O)c(C)c3c(=O)[nH]2)c1,inactive,
C#CCOCCOCCOCCNc1nc(N2CCN(C(=O)[C@H](CCC(=O)O)n3cc(C(N)CO)nn3)CC2)nc(N2CCN(C(=O)[C@H](CCCCN)n3cc(C(N)[C@H](C)CC)nn3)CC2)n1 (some centres not stated),inactive,
Cc1cccc(C(=O)Nc2ccc(C(=O)N/N=C/c3cccc(C)n3)cc2)c1,inactive,
CNC[C@H](CC1CCCCC1)NC[C@H](NCCC1CCCC1)[C@H](C)O,11.7 µM (active),
CCN(CC(=O)Nc1cc(Cl)ccc1C)C(=O)CN1C(=O)NC2(CCCC2)C1=O,inactive,
COc1ccccc1NC(=O)CCC(=O)N1CC(C)Oc2ccc(C)cc21 (configuration not stated),inactive,
COc1ccc(OC)c(NC(=O)c2ccc3c(c2)CCN3S(C)(=O)=O)c1,inactive,
Fc1ccc2[nH]c3c(N4CCN(Cc5ccc6c(c5)OCO6)CC4)ncnc3c2c1,2.62 µM (active),
CSCCC(NC(=O)c1ccccc1)C(=O)N1CCN(Cc2ccc(Cl)cc2)CC1 (configuration not stated),1.65 µM (active),
N#Cc1ccsc1NC(=O)CN1CCCCC1,inactive,
CCOC(=O)Cn1c(CN(Cc2ccccc2)Cc2ccccc2)nc2c1c(=O)[nH]c(=O)n2C,3.29 µM (active),
O=C(Cc1cccs1)NCc1cccc(C(F)(F)F)c1,inactive,
Cc1nc(N)[nH]c(=O)c1Oc1cccc(C(F)(F)F)c1,inactive,
O=CN1CCN(C(=O)c2ccc3c(c2)OCO3)CC1,inactive,
CC(C)n1c(=O)c(C=Nc2ccc(Br)cc2)c(O)n(Cc2ccco2)c1=O,10.4 µM (active),
